# GPT2 inh – blocks human glutamate pyruvate transaminase 2. Q8TD30. Recombinant GPT2, coupled pyruvate oxidase/HRP Amplex Red fluorescence. Potency, µM (highest dose often 57.7 µM), inactives show at the top dose activity change, negative = inhibition, usual class: inhibitors. 100,000 tested, 0.25% active. AID 1671188; note: nearly all actives have a fitted effect of over 60% in size
#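 Inhibition is scored from Amplex Red fluorescence generated when pyruvate oxidase and HRP act on pyruvate released by GPT2. Reactions contain 10ng/uL enzyme, 250uM a-KG and 2mM L-alanine and run 30 min at room temperature.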
# 3T3 cytotox – cytotoxic compounds in NIH 3T3 cells | NIH 3T3 viability, CellTiter-Glo ATP luminescence, 48-72 h | Potency, µM (top dose mostly 96.7 µM), for inactives: top-dose activity change, negative = cytotoxicity, most hits filed as inhibitors | 94,000 tested, 4.3% active | AID 1345082; note: nearly all actives have a fitted effect of over 55% in size
#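 ATP-dependent luminescence (CellTiter-Glo) served as the viability signal for NIH 3T3 cells treated with compound for 48 or 72 hr at 37 °C.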
# FLuc inh – Photinus pyralis luciferase inhibition; purified P. pyralis luciferase, luminescence, biochemical; Potency, µM (titrated, usually from 115 µM), usual class: inhibitors; 76,000 tested, 2.5% active; note: nearly all actives have a fitted effect of over 65% in size
#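 FLuc 10nM, D-luciferin 10uM, ATP 10uM, Mg acetate 10mM, Tris acetate pH 7.5, Tween/BSA; cpd qHTS; enzyme added last; CCD luminescence.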
# HEK cytotox – cytotoxic compounds in HEK 293 cells. HEK 293 viability, ATP luminescence (CellTiter-Glo), 48-72 h. Potency, µM (doses to about 115 µM), for the others: at the highest dose activity change, negative = cytotoxicity, hits mostly inhibitors. 94,000 tested, 6.6% active. AID 1345083; note: nearly all actives have a fitted effect of over 60% in size
#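 Pintool-delivered compounds were incubated with HEK 293 cells (250 cells/well) at 37 degree Celsius for 48 or 72 hr. ATP-dependent luminescence (CellTiter-Glo) then reported remaining viable cells.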
# hNpr1 antagonist – blocks ANP-stimulated signaling of human Npr1 receptor; P16066; HEK293 hNpr1 GloSensor cGMP, ANP-stimulated luminescence; Potency, µM (doses to about 46.3 µM), for inactives: at the top dose activity change, negative = inhibition, most hits filed as inhibitors; 76,000 tested, 1.6% active; AID 1347048; calls by dose curve; note: nearly all actives have a fitted effect of over 60% in size
#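 Compound pre-incubated 30 min at room temperature on GloSensor-loaded HEK293 cells stably carrying hNpr1 and the pGS-40F cGMP biosensor. Stimulation uses hNppA at 0.1 nM final; luminescence is taken at baseline and 20 min post-agonist.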
# * hit, by the source's call; i = inactive; ? = inconclusive; · = no result shown; ! = repeats disagree; [ ] = another dose, or the depositor's remark. Compounds with a hit are over-represented: about 10% of the library has one in this group of screens. Unless noted, calls come from the whole dose curve; as a rule, active = well fitted curve in the direction sought with a large enough effect; inconclusive = small, poorly fitted or top-dose-only effect, or another doubt; inactive = no such curve, though single readings can be large; an effect the other way counts as inactive or inconclusive. % is set by controls: 0 for no effect and ±100 for the full control effect; potency is the fitted concentration of half-maximal effect.
SMILES,GPT2 inh,3T3 cytotox,FLuc inh,HEK cytotox,hNpr1 antagonist
Cc1ccccc1C(=O)N1CCC(N2C(=O)c3c(c(C)nn3-c3ccccc3)C2C(C)C)C1 (stereo unspecified),·,?,·,40µM*,·
CN1CCC2(C1)CN(CC1CC1)c1ccc(C(=O)NCC3CC3)cc12 (stereo unspecified),i,?,i,?,-6%[70.6 µM]
COc1ccccc1Nc1ccnc(N2CCCC(C(=O)NC3CCOC3)C2)n1 (stereo unspecified),3%,?,·,?,·
O=C(NCCCN1CCOCC1)c1cccc2c1CCN2C(=O)Nc1ccc(F)cc1,4%,-10%,25µM*,-29%,-13%
O=C(NCc1ccc(Cl)cc1)C1CCCN(c2ccnc3ccnn23)C1 (stereo unspecified),i,?,·,50µM*,·
CCc1cccc2c(C(CC(=O)N3CCC(C)CC3)c3cccc(C)c3)c[nH]c12 (stereo unspecified),i,?,i,35µM*,3%
Cc1ccc2oc([C@H]3CCN(Cc4c[nH]c5ccccc45)C3)nc2c1,?,56µM*,i,32µM*,?
CC(NC(=O)C1CCN(C(=O)c2ncn3c2COC(c2ccc(F)cc2)C3)CC1)c1ccc(F)cc1 (stereo unspecified),i,i,i,10%,4%
CN(C)c1ccc(CN2CCOC[C@H]2c2ncc(-c3cccc(Cl)c3)[nH]2)cc1,?,?,i,112µM*,-30%[70.6 µM]
O=C(Nc1ccc2c(c1)OCCO2)C1CCN(C(=O)N2CC3CC(C2)[C@H]2CCCC(=O)N2C3)CC1 (stereo partly specified),i,4%,20µM*,5%,3%
CN(Cc1cccc(C(F)(F)F)c1)C(=O)Nc1ccccc1,i,?,?,?,0%[70.6 µM]
O=C1COc2ccc(-c3cccnc3)nc2CN1Cc1ccc(C(F)(F)F)cc1,?,?,i,?,-17%[70.6 µM]
Cc1ccc(C2c3cc(OCc4nc(C(=O)NCC(C)C)co4)ccc3CCN2C(=O)C2CC2)cc1 (stereo unspecified),-18%,?,i,40µM*,-1%
Cn1nc2n(c1=O)CCN(S(=O)(=O)c1ccc3c(c1)CCCC3)CC2,-9%,-4%,i,-10%,0%
COc1ccc(-n2cc(CN3CCC(CO)CC3)c(-c3cccc(F)c3)n2)cc1,-22%,79µM*,i,?,3%
Cc1noc(-c2nc(-c3cccc(C(F)(F)F)c3)no2)n1,2%,i,i,2%,-1%
CN(C)c1cccc(NC(=O)Cc2c[nH]c3ncc(-c4cnn(C)c4)cc23)c1,i,32µM*,i,71µM*,-23%[70.6 µM]
Cc1ccc(CCNC(=O)C2CCN(C(=O)c3nnn4c3COC(c3ccc(C)cc3)C4)CC2)cc1 (stereo unspecified),-3%,-11%,8.9µM*,-9%,1%
O=C(NCc1cccc(Cl)c1)c1cnc2c(c1)N(C(=O)CCc1ccccc1)CCC2,-6%[88.5 µM],100µM*,i,?,-18%[70.6 µM]
COc1ccc(-n2nc(C3CCCN(C(=O)c4ccccc4F)C3)[nH]c2=O)cc1 (stereo unspecified),1%,-1%,i,-6%,-3%
Cc1nc(C(C)C)cc(N2CCN(c3ccccc3O)CC2)n1,i,?,i,?,-8%
Cc1ccc(Nc2ccnc(N3CCCC(C(=O)NCc4ccc(C(F)(F)F)cc4)C3)n2)cc1 (stereo unspecified),i,-21%,·,-15%,·
CNC(=O)c1noc([C@@H]2CC(F)(F)CN2C(=O)c2ccc(C)cc2)n1,i,4%,i,3%,3%
COCCNC(=O)c1ccc(CC2CCN(C(=O)CN3CCCCCC3)CC2)cc1,-18%,?,i,?,-1%
CN(C)c1ccc(C(=O)N2CCC(n3cc(-c4nc(C5CC5)no4)nn3)C2)cc1 (stereo unspecified),2%,-22%,i,?,0%
COC(=O)[C@@H]1Cc2c([nH]c3ccccc23)[C@H]2C[C@@H](NC(C)C)C[C@@H](c3ccc(C)cc3)N21,i,40µM*,i,35µM*,0%[70.6 µM]
CC(=O)N1CCC(N2C[C@H](O)C[C@H]2c2nc(-c3ccc(C(F)(F)F)cc3)no2)CC1,i,?,?,71µM*,-10%[70.6 µM]
